Experiments:
Details in all cases: Compound Concentration (nM):1000
[1] = test system: RET(V804M)
[2] = test system: RET
[3] = test system: RIOK1
[4] = test system: RIOK2
[5] = test system: RIOK3
[6] = test system: RIPK1
[7] = test system: RIPK2
[8] = test system: RIPK4
[9] = test system: T1, RIPK5
T1 construct: gene DSTYK

[10] = test system: ROCK1
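Further: KINOMEscan scanMAX binding as percent activity remaining versus control; lower means stronger binding.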

Row | Structure (SMILES) | Percent Control [1] [%] | Percent Control [2] [%] | Percent Control [3] [%] | Percent Control [4] [%] | Percent Control [5] [%] | Percent Control [6] [%] | Percent Control [7] [%] | Percent Control [8] [%] | Percent Control [9] [%] | Percent Control [10] [%]
1 | NS(=O)(=O)c1ccc(N/N=C2\C(=O)Nc3ccc(-c4cnco4)cc32)cc1 [GW276655] | 92 | 82 | 27 | 69 | 51 | 76 | 84 | 87 | 68 | 8.8
2 | CN(C)c1cc2c(Nc3ccc4c(cnn4Cc4ccccc4)c3)ncnc2cn1 [GW282974X] | 89 | 86 | 98 | 100 | 100 | 53 | 27 | 74 | 90 | 100
3 | COc1cccc(-c2c[nH]c3c(N/N=C/c4ccncc4)ncnc23)c1 [GW814408X] | 100 | 85 | 49 | 76 | 66 | 100 | 41 | 13 | 100 | 79
4 | O=C(Nc1n[nH]c2nc(-c3ccc(O)cc3)c(Br)cc12)C1CC1 [SB-725317] | 96 | 100 | 55 | 82 | 56 | 100 | 100 | 90 | 100 | 100
5 | COc1cc(C=NNc2ncnc3c2cnn3-c2ccccc2)ccc1O [GW513184X] | 100 | 44 | 32 | 45 | 16 | 96 | 50 | 9.1 | 90 | 97
6 | C/C(Nc1ccc(S(N)(=O)=O)cc1)=C1/C(=O)Nc2ccccc21 [GW335962X] | 100 | 96 | 82 | 100 | 69 | 96 | 83 | 86 | 48 | 83
7 | NS(=O)(=O)c1ccc(Nc2ncc(-c3ccccc3)o2)cc1 [GW572399X] | 100 | 100 | 73 | 100 | 89 | 100 | 100 | 100 | 94 | 85
8 | NS(=O)(=O)c1ccc(N/N=C2\C(=O)Nc3ccc(C(=O)NCCc4c[nH]cn4)cc32)cc1 [GW300660X] | 100 | 100 | 74 | 100 | 78 | 100 | 100 | 80 | 59 | 67
9 | C[C@@H](Oc1cc(-n2cnc3ccc(OC4CCN(C)CC4)cc32)sc1C(N)=O)c1ccccc1Cl [GSK579289A] | 84 | 99 | 13 | 91 | 34 | 89 | 87 | 33 | 93 | 87
10 | Cl.O=C(Nc1ccc(Oc2ccc3[nH]c(NC(=O)c4ccccc4)nc3c2)cc1)Nc1cc(C(F)(F)F)ccc1F [GW709042A] | 2.7 | 0.6 | 52 | 100 | 33 | 62 | 89 | 100 | 100 | 95
11 | COc1cc2ncnc(Nc3ccc4c(cnn4Cc4ccccc4)c3)c2cc1OC.Cl [GW282449A] | 100 | 75 | 97 | 88 | 100 | 100 | 27 | 100 | 71 | 94
12 | CCn1c(-c2nonc2N)nc2c(C#CC(C)(C)O)nc(OCCNC)cc21.Cl [GSK949675] | 100 | 96 | 100 | 91 | 100 | 100 | 100 | 100 | 99 | 57
13 | Nc1ncnc2occ(-c3ccc(NC(=O)Nc4cc(C(F)(F)F)ccc4F)cc3)c12 [GW770249X] | 0.1 | 0 | 56 | 100 | 44 | 26 | 100 | 100 | 80 | 84
14 | COc1cc(/C=N/Nc2ncnc3[nH]ncc23)ccc1O [GW578748X] | 77 | 5.9 | 47 | 8.9 | 46 | 100 | 100 | 6.9 | 75 | 63
15 | CC1=C(C(=O)Nc2ccc3[nH]ncc3c2)C(c2ccc3ccccc3c2)CC(=O)N1 (stereo not shown) [GSK270822A] | 66 | 28 | 74 | 100 | 88 | 97 | 90 | 68 | 96 | 
16 | CCS(=O)(=O)c1ccc(OC)c(Nc2ncc(-c3cccc(OC)c3)o2)c1 [GW580509X] | 75 | 55 | 100 | 82 | 98 | 100 | 88 | 90 | 91 | 100
17 | CN(C)CCNC(=O)Nc1ccc(N(C)c2ccnc(Nc3ccc(CS(C)(=O)=O)cc3)n2)cc1.Cl [GW830900A] | 86 | 60 | 9.5 | 90 | 17 | 99 | 94 | 60 | 32 | 9.4
18 | NS(=O)(=O)c1ccc(N/N=C2\C(=O)Nc3ccc(Cl)cc32)cc1 [GW280670X] | 100 | 100 | 74 | 100 | 89 | 100 | 100 | 100 | 100 | 100
19 | CC1=C(C(=O)Nc2ccc3[nH]ncc3c2)C(c2ccc(Cl)c(Cl)c2)CC(=O)N1 (stereo not shown) [GSK299115A] | 89 | 76 | 99 | 100 | 86 | 77 | 72 | 78 | 99 | 0
20 | COc1cc(N2CCN(C(C)C)CC2)ccc1Nc1nc(Nc2ccc(F)cc2C(=O)NC[C@@H](O)CO)c2cc[nH]c2n1 [GSK1392956A] | 88 | 85 | 66 | 27 | 79 | 76 | 100 | 84 | 25 | 87
21 | COc1cc(C)c(N(C)C(=O)CN(C)C)cc1Nc1nc(Nc2cccc(F)c2C(N)=O)c2cc[nH]c2n1 [GSK2219385] | 71 | 87 | 73 | 74 | 74 | 95 | 100 | 74 | 88 | 100
22 | COc1ccc2[nH]c3c4[nH]c5ccc(OC)cc5c4c4c(c3c2c1)C(=O)NC4=O [GW296115X] | 21 | 41 | 58 | 89 | 100 | 90 | 60 | 83 | 27 | 72
23 | CN1CCN(C(=O)c2ccc(NC(=O)Nc3ccc(N(C)c4ccnc(Nc5ccc(CS(C)(=O)=O)cc5)n4)cc3)cc2)CC1.Cl [GW830263A] | 0.5 | 0 | 2.2 | 21 | 0 | 100 | 94 | 57 | 5.4 | 17
24 | Cc1cc(O)cc(C)c1/C=C/c1cncc(C(N)=O)c1 [GW435821X] | 100 | 100 | 99 | 100 | 93 | 100 | 21 | 100 | 93 | 100
25 | COc1ccccc1-c1cc(/C=C2\C(=O)Nc3ncc(Br)cc32)cc(Br)c1O [GW442130X] | 100 | 100 | 100 | 17 | 100 | 100 | 100 | 100 | 100 | 96
26 | COc1cc2ncn(-c3cc(O[C@H](C)c4ccccc4Cl)c(C(N)=O)s3)c2cc1OC [GSK237701A] | 77 | 54 | 26 | 100 | 19 | 61 | 100 | 87 | 84 | 69
27 | NS(=O)(=O)c1ccc(N/N=C2\C(=O)Nc3ccc(C(=O)NCc4ccncc4)cc32)cc1 [GW300657X] | 84 | 92 | 62 | 77 | 63 | 89 | 100 | 72 | 47 | 64
28 | CCS(=O)(=O)c1ccc(OC)c(Nc2ncc(-c3cccc(F)c3)o2)c1 [GW621970X] | 100 | 67 | 94 | 71 | 100 | 85 | 57 | 100 | 100 | 96
29 | COc1cccc(-n2ncc3c(N/N=C/c4ccncc4)ncnc32)c1 [GW784752X] | 87 | 97 | 79 | 75 | 94 | 89 | 38 | 3.9 | 100 | 74
